The source of these data is PubChem BioAssay (NCI).

The panel holds about 83,000 compounds, 20% with a hit somewhere; the sample as a whole holds those more often.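 Treatment: one concentration, 48 hours, 96-well format. Scoring: percent growth, with anything below 10 considered active.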 Activity calls are given as the source filed them.

One experiment deals with CCRF-CEM leukemia. Briefly: NCI-60 one-dose screen, 48 h (100 = growth as untreated, 0 = no growth, -100 = all killed). Particulars: 10 µM unless noted.
For `Cc1ccc2c(c1)n([O-])c1cc(Cl)ccc1[n+]2=O`, the growth was 34.9% (inactive).

In the case of `CN1/C(=C\C=C\C2=[N+](C)c3ccccc3C2(C)C)C(C)(C)c2ccccc21`, the growth is 7.62% (active).

`CC/C(=C(\c1ccccc1)c1ccc(OCCNC)cc1)c1ccccc1`: the growth is 0.764% (active). Still for that read-out and setting: the value for `CCN(CC)Cc1cc(Nc2c3ccc(Cl)cc3nc3c(C)cccc23)ccc1O` was 4.19% (active); that for `C=CC[N+]1(CCO)CCN=C1CCCCCCCCCCCCC` (stereo unspecified) was -40.6% (active). Still for that read-out and setting: the value for `N#Cc1ccc(NC(=O)Nc2ccc(Cc3ccc(NC(=O)Nc4ccc(C#N)cc4)cc3)cc2)cc1` was 17.4% (inactive); that for `CC1=NNC(=O)C1C` (stereo unspecified) was 97.1% (inactive); that for `COc1nc2c(cc1S(=O)(=O)c1ccccc1)CCc1c-2cnn1Cc1ccccc1` was 68.7% (inactive).

With `CCc1ccc(C(c2ccc(CC)cc2)C(Cl)(Cl)CCl)cc1`, the growth was 114% (inactive). As for `C=CCSc1nnc(-c2ccc(C(C)(C)C)cc2)n1-c1cccc(C(F)(F)F)c1`, the growth is 24.2% (inactive). On the same count and under the same terms, the value for `CSc1ncnc2c1ncn2C1CCCO1` (stereo unspecified) was 109% (inactive); that for `OCC1C2C=CC(C2)C1CO` (stereo unspecified) was 126% (inactive). `Cc1ccc(/C=C2\Oc3cc(OCC(=O)c4ccc(Cl)cc4)ccc3C2=O)cc1`: the growth was 176% (inactive). The same measure, in the same setting: under `Cn1c2c(Cl)c(Cl)ccc2c2ccn3c(=O)c4ccccc4nc3c21` stands 80.8% (inactive). On the same count and under the same terms, under `CSc1[nH]c2ncnc(N)c2c1C#N` stands 110% (inactive). Take `CCN(CC)CCCC(C)NCCCNc1cccc2cccnc12` (stereo unspecified): the growth is 96.9% (inactive). The same measure, in the same setting: the value for `C=CC[N+]1(CC)CCN=C1CCCCCCCCCCCCCCCCC` (stereo unspecified) was -59.4% (active); that for `CCN(CC)CCCNc1cc(OC)cc2nc3cc(Cl)ccc3nc12` was 19.9% (inactive); that for `CCCCCCCCCCNC(=O)CCl` was 57.8% (inactive).

Regarding `CCOC(=S)SCc1ccc(Cl)cc1`, the growth was 130% (inactive).

With `O=C(O)c1ccc2c(c1Sc1ccccc1)C(=O)c1ccccc1C2=O`, the growth is 91.9% (inactive). `CCN(CC)CC(C)Nc1ccc([N+](=O)[O-])c2sc3ccccc3c(=O)c12` (stereo unspecified): the growth is 15.2% (inactive). Same read-out and setting: under `Cc1cc2c(cc1C)NC1=C(N2)OC(c2c3ccccc3cc3ccccc23)C1=O` (stereo unspecified) stands 20.5% (inactive); under `O=C(Nc1ccc(CN2CCOCC2)cc1)c1[nH]ncc1Nc1ncnc2sccc12`, 5.37% (active). On the same count and under the same terms, under `CCOC(=O)C(C#N)C1CCCCC1` (stereo unspecified) stands 87.2% (inactive); under `Nc1cccc(NC(=O)C(=O)Nc2cccc(N)c2)c1`, 97.9% (inactive); under `CN(CC(=O)N(Cc1ccc(C2CCCCC2)cc1)c1ccc(C(=O)NO)cc1)S(=O)(=O)c1c(F)c(F)c(F)c(F)c1F`, 41.9% (inactive). The same measure, in the same setting: the value for `CCN(CC)c1ccc(/C=C/C2=[N+](C)c3ccccc3C2(C)C)cc1` was 7.5% (active); that for `CN(C)c1ccc(/C=C(\C#N)c2nc3ccccc3s2)cc1` was 81.8% (inactive); that for `CCN(CC)CC(O)CNc1c2ccc([N+](=O)[O-])cc2nc2cc(OC)c(OC)cc12` (stereo unspecified) was 9.53% (active).

Consider `COc1nc2c(cc1S(=O)(=O)c1ccccc1)CCc1c-2cnn1-c1ccc(Cl)cc1`, for which the growth was 84.2% (inactive).

Regarding `Cc1cc(-c2nc3ccccc3s2)ccc1NC(=O)COc1ccc(Cl)cc1`, the growth was 106% (inactive). The same measure, in the same setting: under `N#Cc1c(N)nc(N)nc1Nc1ccc(Br)cc1` stands 61.1% (inactive); under `CCN(CC)CC(C)(C)C(=O)/C=C/c1ccccc1`, 9.36% (active); under `CNc1cc2nc3cc(NC)c(C)cc3cc2cc1C`, 40.9% (inactive). On the same count and under the same terms, under `O=C(Cc1ccccc1)c1ccc(Cl)cc1` stands 99.1% (inactive); under `O=C(O)c1cccnc1Br`, 121% (inactive).

Another experiment relates to MOLT-4 leukemia. Described as above. Particulars: 10 µM unless noted.
As for `Cc1ccc2c(c1)n([O-])c1cc(Cl)ccc1[n+]2=O`, the growth is -9.08% (active).

As to `CN1/C(=C\C=C\C2=[N+](C)c3ccccc3C2(C)C)C(C)(C)c2ccccc21`, the growth was -12.6% (active). Same read-out and setting: under `CC/C(=C(\c1ccccc1)c1ccc(OCCNC)cc1)c1ccccc1` stands 27.1% (inactive). Still for that read-out and setting: under `CCN(CC)Cc1cc(Nc2c3ccc(Cl)cc3nc3c(C)cccc23)ccc1O` stands -3.97% (active). Still for that read-out and setting: under `C=CC[N+]1(CCO)CCN=C1CCCCCCCCCCCCC` (stereo unspecified) stands -42.6% (active). Take `N#Cc1ccc(NC(=O)Nc2ccc(Cc3ccc(NC(=O)Nc4ccc(C#N)cc4)cc3)cc2)cc1`: the growth is 12.5% (inactive). With `CC1=NNC(=O)C1C` (stereo unspecified), the growth is 145% (inactive). On the same count and under the same terms, under `COc1nc2c(cc1S(=O)(=O)c1ccccc1)CCc1c-2cnn1Cc1ccccc1` stands 44.9% (inactive); under `O=C(/C=C\c1ccc2ccccc2n1)c1cc(Cl)ccc1O`, 54.2% (inactive). In the case of `CCc1ccc(C(c2ccc(CC)cc2)C(Cl)(Cl)CCl)cc1`, the growth was 84.4% (inactive).

As for `C=CCSc1nnc(-c2ccc(C(C)(C)C)cc2)n1-c1cccc(C(F)(F)F)c1`, the growth was 21.8% (inactive).

For the molecule `CSc1ncnc2c1ncn2C1CCCO1` (stereo unspecified), the growth is 106% (inactive). Take `OCC1C2C=CC(C2)C1CO` (stereo unspecified): the growth was 97.9% (inactive).

For the molecule `Cc1ccc(/C=C2\Oc3cc(OCC(=O)c4ccc(Cl)cc4)ccc3C2=O)cc1`, the growth was 102% (inactive). For `Cn1c2c(Cl)c(Cl)ccc2c2ccn3c(=O)c4ccccc4nc3c21`, the growth was 94.7% (inactive). Still for that read-out and setting: the value for `CSc1[nH]c2ncnc(N)c2c1C#N` was 89.7% (inactive); that for `CCN(CC)CCCC(C)NCCCNc1cccc2cccnc12` (stereo unspecified) was 94.1% (inactive). On the same count and under the same terms, under `C=CC[N+]1(CC)CCN=C1CCCCCCCCCCCCCCCCC` (stereo unspecified) stands -60% (active); under `CCN(CC)CCCNc1cc(OC)cc2nc3cc(Cl)ccc3nc12`, -26.2% (active). Turning to `CCCCCCCCCCNC(=O)CCl`, the growth is 54.8% (inactive). The same measure, in the same setting: under `CCOC(=S)SCc1ccc(Cl)cc1` stands 82.2% (inactive).

In the case of `O=C(O)c1ccc2c(c1Sc1ccccc1)C(=O)c1ccccc1C2=O`, the growth was 113% (inactive). Turning to `CCN(CC)CC(C)Nc1ccc([N+](=O)[O-])c2sc3ccccc3c(=O)c12` (stereo unspecified), the growth is -24% (active). The same measure, in the same setting: the value for `Cc1cc2c(cc1C)NC1=C(N2)OC(c2c3ccccc3cc3ccccc23)C1=O` (stereo unspecified) was 24.8% (inactive); that for `O=C(Nc1ccc(CN2CCOCC2)cc1)c1[nH]ncc1Nc1ncnc2sccc12` was -2.6% (active); that for `CCOC(=O)C(C#N)C1CCCCC1` (stereo unspecified) was 79.3% (inactive). The same measure, in the same setting: the value for `Nc1cccc(NC(=O)C(=O)Nc2cccc(N)c2)c1` was 98.1% (inactive); that for `CN(CC(=O)N(Cc1ccc(C2CCCCC2)cc1)c1ccc(C(=O)NO)cc1)S(=O)(=O)c1c(F)c(F)c(F)c(F)c1F` was 39.2% (inactive); that for `CCN(CC)c1ccc(/C=C/C2=[N+](C)c3ccccc3C2(C)C)cc1` was 15.1% (inactive). The same measure, in the same setting: the value for `CN(C)c1ccc(/C=C(\C#N)c2nc3ccccc3s2)cc1` was 96.4% (inactive); that for `CCN(CC)CC(O)CNc1c2ccc([N+](=O)[O-])cc2nc2cc(OC)c(OC)cc12` (stereo unspecified) was -9.91% (active). Turning to `COc1nc2c(cc1S(=O)(=O)c1ccccc1)CCc1c-2cnn1-c1ccc(Cl)cc1`, the growth is 86.3% (inactive).

Take `Cc1cc(-c2nc3ccccc3s2)ccc1NC(=O)COc1ccc(Cl)cc1`: the growth was 94.5% (inactive).

Consider `N#Cc1c(N)nc(N)nc1Nc1ccc(Br)cc1`, for which the growth was 76.5% (inactive). The same measure, in the same setting: the value for `CCN(CC)CC(C)(C)C(=O)/C=C/c1ccccc1` was 19.1% (inactive); that for `CNc1cc2nc3cc(NC)c(C)cc3cc2cc1C` was 1.13% (active); that for `O=C(COc1cccc(/C=C2/Oc3ccccc3C2=O)c1)Nc1nccs1` was 28.4% (inactive). Same read-out and setting: the value for `O=C(Cc1ccccc1)c1ccc(Cl)cc1` was 84.2% (inactive); that for `O=C(O)c1cccnc1Br` was 103% (inactive).
